Assay results reported in PubChem BioAssay AID1159580 (chemical genetic matrix, 2015).
About 2,000 (36%) of roughly 5,500 compounds were called active. Inconclusive results (about 18%) are left out. No stated cut-off is given here; in the data, active means normalized growth mostly below about 0.91 (no sharp cut-off); inconclusive means no clear call, values can overlap the other calls; inactive means mostly above about 0.92. This is one part of the list.

Assay: chemical genetic growth profiling, strain panel (AID 1159580);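 further: tested at 20 µM; growth read once vehicle control cultures reached saturation at 30 °C; 1 = growth at the plate median or of vehicle wells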
Details: S. cerevisiae deletion strains, growth OD
[1] = locus YAL013W, strain DEP1, stronger effect = lower value
[2] = locus YJR075W, strain HOC1, stronger effect = lower value
[3] = locus YNL153C, strain GIM3, stronger effect = lower value
[4] = locus YNL322C, strain KRE1, stronger effect = lower value
[5] = locus YPL055C, strain LGE1, stronger effect = lower value
[6] = locus YHR030C, strain SLT2, stronger effect = lower value

Measured: normalized growth

CN[C@@H]1C[C@@H](c2ccc(Cl)c(Cl)c2)c2ccccc21
inactive: [1] 0.923 | locus YAL040C, strain CLN3, stronger effect = lower value 1.02 | locus YCL061C, strain MRC1 (second series), stronger effect = lower value 0.942 | locus YER002W, strain NOP16, stronger effect = lower value 1.06 | [2] 0.958 | locus YNL175C, strain NOP13, stronger effect = lower value 1 | locus YNL197C, strain WHI3, stronger effect = lower value 1.01 | locus YNL224C, strain SQS1, stronger effect = lower value 1.07 | [5] 0.927
active: locus YDR363W, strain ESC2, stronger effect = lower value 0.865 | [3] 0.663 | [4] 0.738 | locus YOR083W, strain WHI5 (second series), stronger effect = lower value 0.826

CN[C@H]1CC[C@@H](c2ccc(Cl)c(Cl)c2)c2ccccc21
inactive: locus YAL030W, strain snc1, stronger effect = lower value 0.985 | locus YBR171W, strain sec66, stronger effect = lower value 1.01 | locus YCL011C, strain gbp2, stronger effect = lower value 0.919 | locus YCL061C, strain MRC1, stronger effect = lower value 0.956 | locus YCL069W, strain vba3, stronger effect = lower value 0.968 | locus YCR088W, strain abp1, stronger effect = lower value 0.964 | locus YDL005C, strain med2, stronger effect = lower value 1.07 | locus YDL040C, strain nat1, stronger effect = lower value 1.02 | locus YDR001C, strain nth1, stronger effect = lower value 1.02 | locus YDR159W, strain sac3, stronger effect = lower value 1.05 | locus YDR297W, strain sur2, stronger effect = lower value 0.976 | locus YDR334W, strain swr1, stronger effect = lower value 1.04 | locus YDR392W, strain spt3, stronger effect = lower value 0.939 | locus YEL037C, strain rad23, stronger effect = lower value 0.953 | locus YEL061C, strain CIN8 (second series), stronger effect = lower value 1 | locus YER016W, strain bim1, stronger effect = lower value 0.986 | locus YER111C, strain swi4, stronger effect = lower value 1.01 | locus YER155C, strain BEM2 (second series), stronger effect = lower value 1.01 | locus YGL167C, strain pmr1, stronger effect = lower value 1.04 | locus YGL227W, strain vid30, stronger effect = lower value 1.02 | locus YGL240W, strain doc1, stronger effect = lower value 1.06 | [6] 0.859 | locus YHR079C, strain IRE1, stronger effect = lower value 0.959 | locus YJL092W, strain hpr5, stronger effect = lower value 0.945 | locus YJL095W, strain BCK1, stronger effect = lower value 0.935 | locus YJL115W, strain asf1, stronger effect = lower value 1.03 | locus YJL154C, strain vps35, stronger effect = lower value 1.02 | locus YJR066W, strain TOR1, stronger effect = lower value 0.929 | locus YKL160W, strain elf1, stronger effect = lower value 0.931 | locus YKR026C, strain gcn3, stronger effect = lower value 0.999 | locus YKR091W, strain srl3, stronger effect = lower value 1.02 | locus YLL001W, strain dnm1, stronger effect = lower value 0.929 | locus YLL026W, stronger effect = lower value 0.942 | locus YLL041C, strain sdh2, stronger effect = lower value 1.01 | locus YLR113W, strain HOG1, stronger effect = lower value 0.936 | locus YLR258W, strain gsy2, stronger effect = lower value 0.932 | locus YLR262C, strain YPT6 (second series), stronger effect = lower value 1.02 | locus YLR384C, strain iki3, stronger effect = lower value 1.02 | locus YML120C, strain ndi1, stronger effect = lower value 0.983 | locus YMR125W, strain sto1, stronger effect = lower value 0.943 | locus YMR129W, stronger effect = lower value 1.03 | locus YNL183C, strain NPR1, stronger effect = lower value 0.954 | locus YNL248C, strain rpa49, stronger effect = lower value 0.935 | locus YNL322C, strain KRE1 (second series), stronger effect = lower value 1.08 | locus YNR049C, strain mso1, stronger effect = lower value 0.996 | locus YOR001W, strain rrp6, stronger effect = lower value 0.928 | locus YOR080W, strain dia2, stronger effect = lower value 0.982 | locus YOR231W, strain MKK1, stronger effect = lower value 0.988 | locus YOR265W, strain rbl2, stronger effect = lower value 0.953 | locus YPL078C, strain atp4, stronger effect = lower value 0.922 | locus YPL106C, strain sse1, stronger effect = lower value 1.03 | locus YPL240C, strain hsp82, stronger effect = lower value 1.01 | locus YPL256C, strain CLN2, stronger effect = lower value 0.969
active: locus YAL021C, strain ccr4, stronger effect = lower value 0.529 | locus YAL026C, strain drs2, stronger effect = lower value 0.0645 | locus YBL061C, strain skt5, stronger effect = lower value 0.864 | locus YBR009C, strain hhf1, stronger effect = lower value 0.82 | locus YBR023C, strain chs3, stronger effect = lower value 0.858 | locus YBR231C, strain swc5, stronger effect = lower value 0.89 | locus YBR279W, strain paf1, stronger effect = lower value 0.905 | locus YCL016C, strain dcc1, stronger effect = lower value 0.866 | locus YDR069C, strain doa4, stronger effect = lower value 0.639 | locus YDR137W, strain rgp1, stronger effect = lower value 1.29 [resistant] | locus YDR195W, strain ref2 1.47 [resistant] | locus YDR335W, strain msn5, stronger effect = lower value 0.849 | locus YEL003W, strain gim4, stronger effect = lower value 0.898 | locus YER015W, strain faa2, stronger effect = lower value 0.634 | locus YFR010W, strain ubp6, stronger effect = lower value 0.605 | locus YGL173C, strain kem1, stronger effect = lower value 0.799 | locus YGL253W, strain hxk2, stronger effect = lower value 0.859 | locus YHR013C, strain ard1, stronger effect = lower value 0.677 | locus YHR027C, strain rpn1, stronger effect = lower value 0.817 | locus YHR142W, strain chs7, stronger effect = lower value 0.77 | locus YJL095W, strain BCK1 (second series), stronger effect = lower value 0.0692 | locus YJL129C, strain trk1, stronger effect = lower value 0.794 | locus YJL164C, strain tpk1, stronger effect = lower value 0.855 | locus YJL166W, strain qcr8, stronger effect = lower value 0.862 | locus YLR027C, strain aat2, stronger effect = lower value 0.921 | locus YLR221C, strain rsa3, stronger effect = lower value 0.9 | locus YLR320W, strain mms22, stronger effect = lower value 0.805 | locus YLR342W, strain FKS1, stronger effect = lower value 0.647 | locus YLR357W, strain rsc2, stronger effect = lower value 1.17 [resistant] | locus YLR370C, strain arc18, stronger effect = lower value 0.703 | locus YMR058W, strain fet3, stronger effect = lower value 0.661 | locus YMR205C, strain PFK2, stronger effect = lower value 0.866 | locus YMR231W, strain pep5, stronger effect = lower value 0.0786 | locus YNL071W, strain lat1, stronger effect = lower value 0.847 | locus YNL209W, strain ssb2, stronger effect = lower value 0.846 | locus YOR070C, strain gyp1, stronger effect = lower value 0.817 | locus YOR083W, strain WHI5, stronger effect = lower value 0.824 | locus YOR106W, strain vam3, stronger effect = lower value 0.622 | locus YOR270C, strain vph1, stronger effect = lower value 0.348 | locus YOR290C, strain snf2, stronger effect = lower value 0.852 | locus YPL051W, strain arl3, stronger effect = lower value 0.776

O=C1CC(=O)CC(c2ccc(Cl)c(Cl)c2)C1
inactive: [1] 0.982 | locus YBR229C, strain ROT2, stronger effect = lower value 0.998 | locus YDL101C, strain DUN1, stronger effect = lower value 1.02 | locus YDR150W, strain NUM1, stronger effect = lower value 1.04 | locus YEL061C, strain CIN8, stronger effect = lower value 0.978 | locus YGR078C, strain PAC10, stronger effect = lower value 0.997 | [6] 1.04 | locus YHR087W, strain rtc3, stronger effect = lower value 0.98 | locus YJR043C, strain POL32, stronger effect = lower value 1.01 | [2] 1.01 | locus YKL190W, strain CNB1, stronger effect = lower value 0.998 | locus YLR039C, strain RIC1, stronger effect = lower value 0.959 | locus YLR058C, strain SHM2 (second series), stronger effect = lower value 0.985 | locus YLR085C, strain ARP6, stronger effect = lower value 0.983 | locus YLR262C, strain YPT6, stronger effect = lower value 0.949 | locus YML094W, strain GIM5, stronger effect = lower value 0.99 | locus YMR219W, strain ESC1, stronger effect = lower value 0.991 | locus YMR263W, strain SAP30, stronger effect = lower value 1.01 | locus YMR307W, strain GAS1, stronger effect = lower value 1.02 | [3] 0.997 | locus YNL298W, strain CLA4 (second series), stronger effect = lower value 1 | [4] 0.976 | locus YNR030W, strain Alg12, stronger effect = lower value 1 | [5] 1.15 | locus YPL241C, strain CIN2, stronger effect = lower value 1.01 | locus YPR135W, strain CTF4, stronger effect = lower value 1.22
